Test results: the antibiotic and cytotoxicity screens of Wong et al. (2023)
About 3,300 (8.5%) of roughly 39,000 compounds were called active. The entries come from a sample that favours actives as a whole.

test system: HepG2; assay: cytotoxicity call (relative viability < 0.9); settings: 10 µM

Structure (SMILES)	cytotoxicity call
C[C@H]1CCCCO[C@H](CN(C)Cc2ccc(Cl)c(Cl)c2)[C@@H](C)CN([C@@H](C)CO)C(=O)c2cc(NC(=O)c3ccccc3)ccc2O1	inactive
O=C(C[C@H]1C[C@@H]2c3cc(NC(=O)C4CCOCC4)ccc3O[C@@H]2[C@@H](CO)O1)NCCN1CCCCC1	inactive
C[C@H](CO)N1C[C@H](C)[C@H](CN(C)Cc2ccc(C(F)(F)F)cc2)OCCCC[C@H](C)Oc2ccc(NC(=O)c3ccccc3)cc2C1=O	inactive
C[C@@H]1CN([C@@H](C)CO)S(=O)(=O)c2ccc(-c3ccc(C(=O)N(C)C)cc3)cc2O[C@@H]1CN(C)C(=O)C1CCOCC1	inactive
C[C@@H]1CN([C@@H](C)CO)C(=O)Cc2cc(NC(=O)CCCCCC(=O)Nc3ccccc3N)ccc2O[C@@H]1CN(C)Cc1ccc(Oc2ccccc2)cc1	active
Cc1ccc(S(=O)(=O)Nc2ccc3c(c2)C(=O)N([C@@H](C)CO)C[C@H](C)[C@@H](CN(C)S(C)(=O)=O)O3)cc1	inactive
OC[C@@H]1CC[C@@H]2O[C@H](CCc3ccc(C#CCc4ccccc4)cc3)[C@@H](n3cc(-c4ccccc4)nn3)C[C@@H]2O1	inactive
Cc1[nH]c2ccccc2c1C(=O)CSc1ccc(Cl)cc1	inactive
C[C@@H]1CN([C@H](C)CO)C(=O)Cc2cc(NC(=O)Nc3ccc(C(F)(F)F)cc3)ccc2O[C@@H]1CN(C)C(=O)Nc1ccc2c(c1)OCO2	active
COc1ccc(S(=O)(=O)Nc2ccc3c(c2)C(=O)N([C@@H](C)CO)C[C@@H](C)[C@@H](CN(C)C(=O)Nc2c(C)noc2C)OCCCC[C@@H](C)O3)cc1	inactive
C[C@@H]1CN([C@@H](C)CO)C(=O)c2cccc(NC(=O)Nc3ccc(C(F)(F)F)cc3)c2O[C@H]1CN(C)C(=O)Nc1ccc2c(c1)OCO2	inactive
CC1CC(OC(=O)c2ccccc2O)CC(C)(C)C1 (centres undefined)	active
CN1CCN(C(=O)C[C@@H]2CC[C@H]3[C@@H](COC[C@H](O)CN3C(=O)C3CCOCC3)O2)CC1	inactive
C[C@@H]1CCCCO[C@@H](CN(C)C(=O)Cc2ccccc2)[C@@H](C)CN([C@@H](C)CO)C(=O)c2cc(NC(=O)Nc3ccc(F)cc3)ccc2O1	inactive
C[C@@H]1CCCCO[C@H](CN(C)Cc2ccc(C(F)(F)F)cc2)[C@@H](C)CN([C@H](C)CO)C(=O)c2cc(NC(=O)CCC(F)(F)F)ccc2O1	inactive
C[C@H](CO)N1C[C@H](C)[C@@H](CN(C)C(=O)Nc2ccccc2)Oc2ccc(NC(=O)Nc3ccc(C(F)(F)F)cc3)cc2CC1=O	inactive
N#CCNC(=O)Cc1ccccc1	inactive
CCS(=O)(=O)N1CC[C@]2(CC1)CN([C@H](CO)c1c2c2ccc(cc2n1C)OC)C(=O)c1cccc(c1)F	inactive
C[C@@H]1CN([C@@H](C)CO)C(=O)c2cc(NC(=O)c3ccccc3)ccc2O[C@@H](C)CCCCO[C@H]1CN(C)Cc1ccccc1	inactive
CN(C)CCCN1C(=O)[C@@]2(Cc3ccccc31)c1ccccc1C(=O)N(Cc1ccccc1)[C@H]2c1ccc(CO)cc1	inactive
CO[C@H]1CN(C)C(=O)c2ccc(NC(=O)Nc3ccc(Cl)cc3)cc2OC[C@@H](C)N(C(=O)Nc2c(C)noc2C)C[C@@H]1C	inactive
COc1ccc(NC(=O)N(C)C[C@@H]2OCCCC[C@@H](C)Oc3ccc(NS(=O)(=O)c4ccc(Cl)cc4)cc3C(=O)N([C@@H](C)CO)C[C@@H]2C)cc1	inactive
C[C@H]1CN([C@@H](C)CO)C(=O)c2c(c3ccccc3n2C)-c2ccccc2CO[C@H]1CN(C)S(=O)(=O)c1ccc(Cl)cc1	active

Structure (SMILES)	cytotoxicity call
C[C@H](CO)N1C[C@H](C)[C@@H](CN(C)CC2CCCCC2)OCCCC[C@H](C)Oc2ccc(NC(=O)c3ccncc3)cc2C1=O	inactive
C[C@@H]1CN([C@@H](C)CO)C(=O)Cc2cc(NS(=O)(=O)c3ccc(F)cc3)ccc2O[C@@H]1CN(C)Cc1ccc(Cl)c(Cl)c1	active
O=C(N[C@@H](c1ccccc1)c1ccc2ccccc2n1)C1CCN(CCOc2ccc(Cl)cc2)CC1	inactive
C[C@@H]1CCCCO[C@H](CN(C)S(=O)(=O)c2ccc(Cl)cc2)[C@H](C)CN([C@H](C)CO)C(=O)c2cc(NS(=O)(=O)c3ccc(Cl)cc3)ccc2O1	active
C[C@@H]1CN([C@@H](C)CO)C(=O)c2cc(NC(=O)Nc3ccccc3)ccc2O[C@@H](C)CCCCO[C@@H]1CN(C)S(=O)(=O)c1ccc(Cl)cc1	inactive
Cc1ccc(OC(=O)n2c3ccccc3c3ccccc32)cc1	inactive
C[C@@H]1CCCCO[C@H](CN(C)S(=O)(=O)c2ccc(F)cc2)[C@@H](C)CN([C@@H](C)CO)C(=O)c2cc(NC(=O)C3CCCCC3)ccc2O1	inactive
Cc1noc(C)c1S(=O)(=O)Nc1ccc2c(c1)C(=O)N([C@@H](C)CO)C[C@@H](C)[C@@H](CN(C)C(=O)Nc1cccc3ccccc13)OCCCC[C@@H](C)O2	active
COc1ccc2c3c(n(c2c1)C)[C@H](CO)N(C[C@]13CCN(CC1)S(=O)(=O)C)C(=O)CN(C)C	inactive
Cc1ccc(S(=O)(=O)N(C)C[C@@H]2OCCCC[C@H](C)Oc3ccc(NC(=O)NC4CCCCC4)cc3C(=O)N([C@H](C)CO)C[C@@H]2C)cc1	inactive
Oc1ccc2ccccc2c1 [beta-NAPHTHOL ]	active
C[C@@H]1CCCCO[C@H](CN(C)C(=O)Nc2ccc(F)cc2)[C@H](C)CN([C@@H](C)CO)C(=O)c2cc(NC(=O)Nc3cccc4ccccc34)ccc2O1	inactive
CCS(=O)(=O)N1C[C@]2(CCN(CC2)S(=O)(=O)c2cn(cn2)C)c2c(n(c3cc(ccc23)OC)C)[C@H]1CO	inactive
CC(C)NC(=O)Nc1ccc2c(c1)C(=O)N([C@H](C)CO)C[C@@H](C)[C@@H](CN(C)CC1CCCCC1)OCCCC[C@@H](C)O2	inactive
C[C@@H]1CN([C@@H](C)CO)C(=O)c2cc(C#CCN(C)C)cnc2O[C@@H]1CN(C)C(=O)Nc1cc(F)ccc1F	inactive
Cc1ccc(S(=O)(=O)N[C@@H](Cc2ccccc2)C(=O)NCCCn2cc(CN3C(=O)COC[C@H]3c3ccccc3)nn2)cc1	inactive
Cc1cc(C(=O)Nc2cccc3c2O[C@@H](CN(C)C(=O)Nc2ccc4c(c2)OCO4)[C@H](C)CN([C@@H](C)CO)C3=O)n(C)n1	inactive
C[C@H]1CCCCO[C@H](CN(C)Cc2ccc(C(F)(F)F)cc2)[C@@H](C)CN([C@@H](C)CO)C(=O)c2cc(NC(=O)c3ccncc3)ccc2O1	inactive
C/C=C/c1ccc2c(c1)O[C@H](CN(C)C(=O)c1ccc3c(c1)OCO3)[C@H](C)CN([C@@H](C)CO)S2(=O)=O	inactive
COc1ccc(NC(=O)Nc2ccc3c(c2)C(=O)N([C@@H](C)CO)C[C@H](C)[C@H](CN(C)CC2CCCCC2)OCCCC[C@@H](C)O3)cc1	inactive
CC(C)NC(=O)Nc1ccc2c(c1)C(=O)N([C@@H](C)CO)C[C@H](C)[C@@H](CN(C)C(=O)Nc1ccc(F)cc1)OCCCC[C@@H](C)O2	inactive
Cc1noc(C)c1S(=O)(=O)Nc1ccc2c(c1)CC(=O)N([C@H](C)CO)C[C@@H](C)[C@@H](CN(C)Cc1ccc3c(c1)OCO3)O2	active
COc1ccc(NC(=O)Nc2ccc3c(c2)C(=O)N([C@@H](C)CO)C[C@@H](C)[C@H](CN(C)CC2CCCCC2)OCCCC[C@@H](C)O3)cc1	inactive

Structure (SMILES)	cytotoxicity call
C[C@@H]1CN([C@@H](C)CO)C(=O)c2c(c3ccccc3n2C)-c2ccccc2CO[C@H]1CN(C)Cc1ccc(C(F)(F)F)cc1	inactive
Cc1[nH]c(=O)[nH]c(=O)c1S(=O)(=O)N1CCC[C@H](C(=O)NCc2ccc3c(c2)OCO3)C1	inactive
COc1ccc(NC(=O)Nc2ccc3c(c2)C(=O)N([C@@H](C)CO)C[C@@H](C)[C@@H](CN(C)S(=O)(=O)c2ccc(F)cc2)OCCCC[C@H](C)O3)cc1	inactive
O=C(C[C@@H]1C=C[C@@H](NC(=O)c2cnccn2)[C@H](CO)O1)NCc1ccccc1F	inactive
C[C@@H]1CCCCO[C@@H](CN(C)C(=O)Nc2ccc(F)cc2)[C@@H](C)CN([C@@H](C)CO)C(=O)c2cc(NC(=O)Nc3ccccc3)ccc2O1	inactive
C[C@@H]1CN([C@@H](C)CO)C(=O)c2cccc(NC(=O)Nc3ccccc3)c2O[C@@H]1CN(C)S(=O)(=O)c1cn(C)cn1	inactive
CCCc1cc(=O)nc(SCC(N)=O)[nH]1	inactive
CSc1ccc(-c2nnn(CC(N)=O)n2)cc1	inactive
COCCNC(=O)[C@H]1[C@H](CO)[C@H]2Cn3c(cccc3=O)[C@@H]1N2S(=O)(=O)c1ccccc1C	inactive
COc1ccc(C2=N[C@H](c3ccc(Cl)cc3)[C@H](c3ccc(Cl)cc3)N2C(=O)N2CCNC(=O)C2)c(OC(C)C)c1	inactive
C[C@@H]1CN([C@@H](C)CO)C(=O)c2cc(NC(=O)Nc3ccccc3)ccc2O[C@@H](C)CCCCO[C@H]1CN(C)Cc1ccncc1	inactive
Cc1noc(C)c1NC(=O)Nc1ccc2c(c1)C(=O)N([C@H](C)CO)C[C@@H](C)[C@@H](CN(C)C(=O)Nc1ccc(C(F)(F)F)cc1)O2	inactive
Oc1ccc2ccccc2c1	inactive
C[C@@H]1CN([C@@H](C)CO)C(=O)Cc2cc(NC(=O)NC3CCCCC3)ccc2O[C@@H]1CN(C)Cc1ccc(-c2ccccc2)cc1	inactive
COc1ccc(S(=O)(=O)N(C)C[C@@H]2Oc3c(NC(=O)c4cc(C)nn4C)cccc3C(=O)N([C@@H](C)CO)C[C@H]2C)cc1	inactive
COc1ccc(NC(=O)N(C)C[C@@H]2Oc3ccc(NC(=O)C4CC4)cc3CC(=O)N([C@@H](C)CO)C[C@H]2C)cc1	inactive
C[C@@H]1CN([C@@H](C)CO)C(=O)Cc2cc(NC(=O)NC3CCCCC3)ccc2O[C@@H]1CN(C)Cc1ccc(Cl)c(Cl)c1	active
C[C@H]1CN([C@@H](C)CO)C(=O)c2cccc(NS(=O)(=O)c3ccccc3)c2O[C@H]1CN(C)Cc1ccc(-c2ccccc2)cc1	inactive
COc1ccc(NC(=O)Nc2ccc3c(c2)C(=O)N([C@@H](C)CO)C[C@@H](C)[C@H](CN(C)S(=O)(=O)c2ccccc2)OCCCC[C@H](C)O3)cc1	inactive
C[C@H]1CN([C@@H](C)CO)C(=O)c2cccc(NC(=O)c3ccncc3)c2O[C@H]1CN(C)S(=O)(=O)c1cccs1	inactive
CCN([NH2+][O-])c1ccc(O)c(O)c1	inactive
